Source: PubChem
Hits are enriched below; roughly 3.4% of the tested compounds scored in any of these assays.
GPR151 activ – activators of human GPR151, primary screen, cell-based, PathHunter beta-arrestin, luminescence. PathHunter beta-arrestin GPR151 cells. activation, % at 11.2 µM. actives 1% (n = 650,000); in the data active = activation above about 4.9%
MITF inh – MITF inhibitors, primary screen, biochemical, AlphaScreen, human. AlphaScreen MITF homodimerization, bead proximity signal. inhibition, % at 2.6 µM. actives 0.91% (n = 650,000); in the data active = inhibition above about 50%
FBW7 activator – FBW7 E3 ligase activators, primary screen, biochemical, AlphaScreen, human; normalized activity (activation), % at 26.1 µM; AlphaScreen FBW7–phospho-cyclin E peptide binding, activator screen; F-box/WD repeat-containing protein 7 (Homo sapiens), Q969H0; AID 1259310, 2017; actives 0.13% (n = 650,000); in the data active = normalized activity above about 1.9%;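 note: purified mutant Fbw7 with reduced substrate affinity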
Target sequence (Q969H0 whole entry, looked up): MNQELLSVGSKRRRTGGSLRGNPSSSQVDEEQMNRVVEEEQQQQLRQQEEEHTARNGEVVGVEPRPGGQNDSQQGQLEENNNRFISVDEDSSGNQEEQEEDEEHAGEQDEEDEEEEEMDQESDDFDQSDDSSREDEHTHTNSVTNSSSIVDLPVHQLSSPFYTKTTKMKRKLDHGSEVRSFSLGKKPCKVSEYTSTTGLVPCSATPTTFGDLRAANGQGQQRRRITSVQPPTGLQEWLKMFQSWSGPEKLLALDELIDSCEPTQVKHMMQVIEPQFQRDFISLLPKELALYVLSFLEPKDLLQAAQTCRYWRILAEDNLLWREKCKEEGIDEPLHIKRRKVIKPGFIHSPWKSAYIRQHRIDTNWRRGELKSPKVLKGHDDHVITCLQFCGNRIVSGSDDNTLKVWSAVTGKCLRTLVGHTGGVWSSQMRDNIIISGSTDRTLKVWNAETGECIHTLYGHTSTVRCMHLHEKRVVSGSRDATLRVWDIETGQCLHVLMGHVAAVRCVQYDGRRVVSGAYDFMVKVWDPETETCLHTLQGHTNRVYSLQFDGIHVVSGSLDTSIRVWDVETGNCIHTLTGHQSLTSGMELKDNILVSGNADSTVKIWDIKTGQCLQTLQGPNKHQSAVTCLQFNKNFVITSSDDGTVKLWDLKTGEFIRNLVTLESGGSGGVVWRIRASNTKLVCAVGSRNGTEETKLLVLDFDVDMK
TEAD-YAP block – TEAD-YAP interaction inhibition, primary screen, TEAD-YAP interaction inhibitor project, luminescence, HEK-TIYL cells; TEAD-Gal4/YAP UAS-luciferase luminescence; inhibition, % at 9.12 µM; actives 1.4% (n = 640,000); AID 1259422, 2018; in the data active = inhibition above about 32%
GPR151 confirm – GPR151 activators, triplicate retest, confirmation, cell-based, PathHunter beta-arrestin, luminescence; shares compounds with GPR151 activ; GPR151 PathHunter beta-arrestin cells, 90 min; % of EA-reagent control over plate median; activation, % at 11.2 µM; 6,700 tested, under 10 active;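 active = mean percent activation across replicates above the confirmation screen cutoff of 4.91%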
GPR119 ag – GPR119 activators in beta-arrestin cells, counter-screen for GPR151 activator project, cell-based, PathHunter beta-arrestin, luminescence, triplicate. AID 1508611, 2020. actives 0.3% (n = 6,700). 90 min; 0 = compound-well median, 100 = enzyme-acceptor control. shares compounds with GPR151 activ. activation, % at 11.2 µM;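 active = mean percent activation in the counterscreen above 29.09%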;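 note: counterscreen on off-target GPR119 to flag nonselective hits from the GPR151 activator screen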
Hits are given with their value; – = inactive; · = no result shown.

SMILES	GPR151 activ	MITF inh	FBW7 activator	TEAD-YAP block	GPR151 confirm	GPR119 ag
CCOc1ccc(CN2CCN(S(=O)(=O)CC)CC2)cc1OC	–	–	–	–	·	·
CCN(CC)S(=O)(=O)c1cc(C(=O)Nc2ccc(Br)cc2)ccc1F	–	–	–	–	·	·
COc1ccc(NC(=O)c2nnn(Cc3ccccc3)c2N)cc1	8.1	–	–	–	–	–
O=C(NC(=S)Nn1cnnc1)c1ccc(Cl)c(S(=O)(=O)N2CCCCCC2)c1	–	–	–	–	·	·
O=C(NCc1ccccc1)c1cnc(Nc2cnccn2)s1	–	–	–	–	·	·
Cc1csc(CN(C)C(=O)CC2C(=O)NCCN2CC2CCCCC2)n1 (stereo unspecified)	5.3	–	–	–	–	–
O=C(O)c1ccc(NC(=O)C2CC(=O)N(Cc3ccc4c(c3)OCO4)C(=Nc3cccc(C(F)(F)F)c3)S2)cc1 (stereo unspecified)	–	–	–	–	·	·
CC1CN(C)CCC1CCc1ccc(NC(=O)c2ccncc2)cc1 (stereo unspecified)	–	–	–	–	·	·
COc1ccc(Cl)cc1C(=O)Nc1c2c(nn1-c1ccc(C)cc1C)CS(=O)(=O)C2	5.3	–	–	–	–	–
C/C(=N\NC(=O)c1ccc(F)cc1)c1ccccc1	5.4	–	–	–	–	–
Cc1ccc(-c2nnc(SCC(=O)Nc3ccccc3N3CCOCC3)o2)cc1	5.1	–	–	–	–	–
CCC(=O)NC(c1cccc([N+](=O)[O-])c1)c1ccc2cccnc2c1O (stereo unspecified)	–	–	–	–	·	·
Cc1ccc(C)c(NC(=O)CN(c2cccc([N+](=O)[O-])c2)S(C)(=O)=O)c1	–	–	–	–	·	·
CCCN(CCC)CCCNC(=O)c1nn(-c2ccc(OC)cc2)c(=O)c2ccccc12	–	–	–	–	·	·
COc1ccc(NC(=O)/C(C#N)=C/c2cc(C)n(-c3ccc(C(=O)O)cc3)c2C)cc1	–	–	–	–	·	·
O=S(=O)(/N=C(\Nc1cccnc1)c1ccccc1)c1ccc(F)cc1F	–	–	–	–	·	·
COCCNc1oc(-c2ccccc2)nc1S(=O)(=O)c1ccc(C)cc1	6.1	–	–	–	–	–
Cc1ccc(C(=O)N2CCN(C=O)CC2)c(Cl)c1	6.5	–	–	–	–	–
O=C(Nc1nnc(-c2cccc([N+](=O)[O-])c2)s1)c1cccs1	8.6	–	–	–	–	–
Cc1ccc(Nc2nc(CSc3nnnn3C)cs2)cc1	–	–	–	–	·	·
COc1cc(CNc2ccc3ncc(-c4ccc5c(c4)OCO5)n3n2)cc(OC)c1OC	–	–	–	–	·	·
CCn1ccnc1CN(C)Cc1ccc(OCC(O)CN2CCc3ccccc3C2)cc1 (stereo unspecified)	10	–	–	–	–	–
CC(C)C(=O)Nc1cccc(NC(=O)c2cccc(Br)c2)c1	–	–	–	–	·	·
O=C(O)c1ccc(Cn2cc(Br)cn2)o1	–	–	–	–	·	·
CC1(C)CC(N(Cc2cccs2)C(=O)c2ccco2)CCO1 (stereo unspecified)	9.3	–	–	–	–	–
SMILES	GPR151 activ	MITF inh	FBW7 activator	TEAD-YAP block	GPR151 confirm	GPR119 ag
O=[N+]([O-])c1ccc(C2NN=C(Cc3ccccc3)S2)cc1 (stereo unspecified)	–	–	–	–	·	·
O=C(CCC(=O)Nc1ccc(Br)cc1)N/N=C/c1ccc(F)cc1	6.4	–	–	–	–	–
Cc1ccc(-c2c(Nc3ccccc3F)c(=O)c2=O)cc1C	5.8	–	–	49.2	–	–
Cc1ccc(-c2c(Nc3ccc(Cl)cc3)c(=O)c2=O)cc1	5.0	–	–	–	–	–
CCOc1ccc(NC2=CC(=O)C=CC2=O)cc1	5.8	–	–	–	–	–
COc1ccccc1C(=O)NNC(=O)c1cnccn1	–	–	–	–	·	·
CC(=O)c1ccc(N2CCN(CC(=O)NCc3cccs3)CC2)cc1	–	–	–	–	·	·
CCN(Cc1c(C(=O)OC)nnn1-c1nonc1N)c1ccccc1	5.1	–	–	–	–	–
CCCCN(C)S(=O)(=O)c1cc2c(cc1C)N(C(C)=O)CCO2	6.2	–	–	–	–	–
CN1C(=O)/C(=C2\SC(=S)N(c3ccc(CC(=O)O)cc3)C2=O)c2ccccc21	6.9	–	–	–	–	–
COC(=O)C1=C(C)N(c2ccc(Cl)cc2)C(=O)/C1=C\c1ccco1	–	–	–	–	·	·
COc1ccc(NC(=O)Nc2ccc3c(c2)CCC(=O)N3Cc2ccccc2)cc1OC	–	–	–	–	·	·
O=C(NCc1ccccc1)c1c(NC(=O)C2COc3ccccc3O2)sc2c1CCCC2 (stereo unspecified)	–	–	–	–	·	·
COC(=O)c1ccccc1NC(=O)c1sc2nc(C)nc(N3CCCCC3)c2c1C	–	–	–	–	·	·
O=C(NCCCc1ccccc1)C1CC12CCN(C(=O)CN1CCCC1)CC2 (stereo unspecified)	–	–	–	–	·	·
COc1ccc(CCN2C(=O)c3ccc(Oc4ccc(Nc5ncnc6ccccc56)cc4)cc3C2=O)cc1OC	6.6	–	–	96.7	–	–
O=C(NN1C(=O)C2C(c3ccccc3)C=CC(c3ccccc3)C2C1=O)c1ccncc1 (stereo unspecified)	6.1	–	–	–	–	–
COc1cc([N+](=O)[O-])ccc1NC(=O)COC(=O)C(CC(C)C)NC(N)=O (stereo unspecified)	5.3	–	–	–	–	–
Cc1cccc(NC(=O)CC(C)S(=O)(=O)c2ccc3c(c2)SCC(=O)N3)c1C (stereo unspecified)	5.8	–	–	–	–	–
O=C(CCCc1c[nH]c2ccccc12)NC1=NCCS1	–	–	–	–	·	·
OC1CCN(Cc2ccc3ccccc3c2)CC1	–	–	–	–	·	·
Cn1c(=O)c2cc(C(=O)Nc3cccnc3)sc2c2ccccc21	–	–	–	–	·	·
CCOC(=O)C1=C(C)N=c2s/c(=C/c3c[nH]c4ccccc34)c(=O)n2C1c1cccs1 (stereo unspecified)	–	–	–	–	·	·
Cc1ccc(C)c(-c2csc(NC(=O)c3ccc(Oc4ccccc4)cc3)n2)c1	–	–	–	–	·	·
CC(=O)Nc1ccc(NC(=O)C2CC(=O)N(c3ccc(Br)cc3)C2)cc1 (stereo unspecified)	8.5	–	–	–	–	–
O=C(CCN1C(=O)c2ccccc2S1(=O)=O)Nc1ccc(C(=O)O)cc1	7.6	–	–	–	–	–
CCCOC(=O)c1c(NC(=O)OC)sc2c1CCC(C)C2 (stereo unspecified)	6.0	–	–	–	–	–
O=c1c2ccccc2c2ccccc2c(=O)n1-c1ccc(OC(F)(F)F)cc1	5.1	–	–	–	–	–
